Values joined by “and” are separate entries in the source; they are usually repeats but may differ in a detail not shown here. Equal values may be shown once. This is part of a sample that, as a whole, favours compounds with a hit. Of some 79,000 tested, about 15% had one in any assay. Some compounds were tested as several samples or in several runs, with calls that do not always agree. Active and inactive are the calls of the source. Cut-off read from the data, not from the text of the source: active = growth inhibition above about 70%; inactive = the rest.

A short description of the first test: NCI Yeast Anticancer Drug Screen. Data for the bub3 strain (AID 167). The note with it: S. cerevisiae bub3 mutant strain, at 50.0 µM (retest, dose inferred, filed as 5.0), stronger effect = higher value. In a few lines: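 Compounds were applied to a genetically altered yeast strain carrying a cell-cycle control defect. Growth inhibition was scored against vehicle-treated controls.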
For `Oc1c(Cl)cc(Cl)cc1Cc1cc(Cl)cc(Cl)c1O`, the growth inhibition was 98% (active).

Regarding `COc1cc(OC)c(OC)cc1/C=C\c1ccnc2ccccc12`, the growth inhibition is 79% (active).

Regarding `CC(C)C1=CC23CCC4C(C)(C(=O)O)CCCC4(C)C2CC1C1C(=O)OC(=O)C13` (stereo unspecified), the growth inhibition was 99% (active).

As to `CN(C)c1nc(N)c(C#N)c(C#N)c1C#N`, the growth inhibition is 79% (active).

On to `C/C(=N\NC(=S)N1CCN(c2ccccn2)CC1)c1nccs1`, for which the growth inhibition is 99% (active).

Take `CCCCCCCCCCCCCCCCCCOCC(COP(=O)([O-])OCC[N+](C)(C)C)OC` (stereo unspecified): the growth inhibition is -28% (inactive).

Regarding `COc1ccc2nc(C)cc(NCCCCCCCCCNc3cc(C)nc4ccc(OC)cc34)c2c1`, the growth inhibition is 88% (active).

In the case of `CC1CC[P+](c2ccccc2)(c2ccccc2)c2c1ccc1ccccc21` (stereo unspecified), the growth inhibition is 99% (active).

As to `CC(C)C1=C(O)C2=C(C(=O)C1=O)C1(C)CCCC(C)(C)C1CC2O` (stereo unspecified), the growth inhibition is 97% (active).

`CC(=O)[O-].[O-]c1c(Cl)cc(Cl)cc1/C=N/Nc1ccccn1.[Zn+2]`: the growth inhibition was 96% (active).

`O=C(c1ccccc1)C(c1ccccc1)C(O)c1ccc([N+](=O)[O-])cc1` (stereo unspecified): the growth inhibition was 92% (active) and 99% (active).

Take `Clc1nc(Cl)c(Cl)c(Cl)n1`: the growth inhibition is 99% (active).

For the compound `COc1cccc2c1C(=O)c1c(O)c3c(c(O)c1C2=O)C[C@@](O)(C(C)=O)C[C@@H]3OC1CC(N(C)C)C(O)C(C)O1` (stereo partly specified), the growth inhibition was 99% (active).

Turning to `CN1C(c2ccccc2)CC(=NOCc2ccccc2)CC1c1ccccc1` (stereo unspecified), the growth inhibition was 96% (active).

`Cc1ccc(NCCN(C)C)c2c(=O)c3cc(O)ccc3sc12`: the growth inhibition was 98% (active).

Regarding `N#CC1(C2SCCS2=O)C2=C(C(=O)c3ccccc3C2=O)N2CCCC21` (stereo unspecified), the growth inhibition was 80% (active).

Consider `CCN(CC)CCC(=O)/C=C/c1ccccc1`, for which the growth inhibition was 99% (active).

For `CC1(O)Cc2c(O)c3c(c(O)c2CC1O)C(=O)C=CC3=O` (stereo unspecified), the growth inhibition is 56% (inactive).

On to `Cc1ccc2c(c1)C1(C)OC(C=CC1=O)O2` (stereo unspecified), for which the growth inhibition is 100% (active).

In the case of `Fc1cccc(CSC(=S)Nc2ccc(F)c(F)c2)c1`, the growth inhibition is 95% (active).

With `CCN(CCO)CCNc1ccc(C)c2sc3ccccc3c(=O)c12`, the growth inhibition was 98% (active).

As to `Cc1n(-c2ccccc2)c2c([n+]1Cc1ccc([N+](=O)[O-])cc1)C(=O)c1ccccc1C2=O`, the growth inhibition is 98% (active).

In the case of `CC(=O)OC1COC(n2c(N)c(C#N)c(-c3ccccc3)c(C#N)c2=S)C(OC(C)=O)C1OC(C)=O` (stereo unspecified), the growth inhibition is -33% (inactive) and 79% (active).

With `O=c1[nH]c2cc([N+](=O)[O-])ccc2nc1/C=C(\O)c1ccc([N+](=O)[O-])cc1`, the growth inhibition was 86% (active).

`Cc1n(Cc2ccccc2)c2c([n+]1C)C(=O)c1ccccc1C2=O`: the growth inhibition was 98% (active).

As for `CS(=O)(=O)OCCN(CCOS(C)(=O)=O)c1ccc(C=Nc2ccc(-c3csc(Cc4ccccc4)n3)cc2)c(Cl)c1`, the growth inhibition is 78% (active).

As for `CCCCCCCCCCS(=O)CC(CO)NC(=O)/C=C/c1c(C)[nH]c(=O)[nH]c1=O` (stereo unspecified), the growth inhibition is 96% (active).

`C/C(=N\O)c1cc(Br)cc([N+](=O)[O-])c1O`: the growth inhibition was 10% (inactive).

On to `COc1cc2c(c(OC)c1OC)-c1ccc(SC)c(=O)cc1C(NC(=O)c1ccccc1)CC2` (stereo unspecified), for which the growth inhibition is 63% (inactive).

Regarding `COc1cccc2c1C(=O)c1c(O)c3c(c(O)c1C2=O)C[C@@](O)(C(C)=O)C[C@@H]3OC1CC(O)C(O)C(C)O1` (stereo partly specified), the growth inhibition was 96% (active).

As to `CCCCCCCc1c(Cl)nc(Cl)nc1Cl`, the growth inhibition is 99% (active).

Regarding `O=C1/C(=C/c2ccc(Cl)cc2)CNC/C1=C\c1ccc(Cl)cc1`, the growth inhibition was 85% (active) and 95% (active).

As to `O=C1C(Cl)=C(N2CCN(C3=C(Cl)C(=O)c4ccccc4C3=O)CC2)C(=O)c2ccccc21`, the growth inhibition was 98% (active).

`O=C1c2ccccc2-n2c1nc1ccccc1c2=O`: the growth inhibition was 57% (inactive).

For `Nc1ccc(Cn2ccc3c4c(N)nc(N)nc4ccc32)cc1`, the growth inhibition was 84% (active).

`Nc1nc(N)c2c(Cl)c(CNc3ccc(Cl)c(Cl)c3)ccc2n1`: the growth inhibition is 98% (active).

As to `Cc1cc(NCCCCCCCNc2cc(C)nc3cc([N+](=O)[O-])ccc23)c2ccc([N+](=O)[O-])cc2n1`, the growth inhibition is 83% (active).

On to `CCCCCCCCCCCCCCCCCC(=O)NCCO`, for which the growth inhibition was 7% (inactive).

The test is the same for the next values; noted with them: S. cerevisiae bub3 mutant strain, at 50.0 µM, stronger effect = higher value.
On to `Oc1c(Cl)cc(Cl)cc1Cc1cc(Cl)cc(Cl)c1O`, for which the growth inhibition is 98.4% (active) and 99.3% (active).

On to `COc1cc(OC)c(OC)cc1/C=C\c1ccnc2ccccc12`, for which the growth inhibition is 62.8% (inactive).

As to `CC(C)C1=CC23CCC4C(C)(C(=O)O)CCCC4(C)C2CC1C1C(=O)OC(=O)C13` (stereo unspecified), the growth inhibition is 99% (active) and 99.5% (active).

With `CN(C)c1nc(N)c(C#N)c(C#N)c1C#N`, the growth inhibition was 88.5% (active).

As for `C/C(=N\NC(=S)N1CCN(c2ccccn2)CC1)c1nccs1`, the growth inhibition is 87.3% (active).

For `CCCCCCCCCCCCCCCCCCOCC(COP(=O)([O-])OCC[N+](C)(C)C)OC` (stereo unspecified), the growth inhibition is 90.5% (active) and -7.55% (inactive).

On to `COc1ccc2nc(C)cc(NCCCCCCCCCNc3cc(C)nc4ccc(OC)cc34)c2c1`, for which the growth inhibition was 78.5% (active).

Turning to `CC1CC[P+](c2ccccc2)(c2ccccc2)c2c1ccc1ccccc21` (stereo unspecified), the growth inhibition is 88.6% (active).

Turning to `CC(C)C1=C(O)C2=C(C(=O)C1=O)C1(C)CCCC(C)(C)C1CC2O` (stereo unspecified), the growth inhibition was 56.6% (inactive) and 17.4% (inactive).

Regarding `CC(=O)[O-].[O-]c1c(Cl)cc(Cl)cc1/C=N/Nc1ccccn1.[Zn+2]`, the growth inhibition was 37.2% (inactive).

Take `O=C(c1ccccc1)C(c1ccccc1)C(O)c1ccc([N+](=O)[O-])cc1` (stereo unspecified): the growth inhibition is 95.6% (active) and 98.9% (active).

Turning to `Clc1nc(Cl)c(Cl)c(Cl)n1`, the growth inhibition was 33% (inactive).

Turning to `COc1cccc2c1C(=O)c1c(O)c3c(c(O)c1C2=O)C[C@@](O)(C(C)=O)C[C@@H]3OC1CC(N(C)C)C(O)C(C)O1` (stereo partly specified), the growth inhibition was 88% (active).

With `CN1C(c2ccccc2)CC(=NOCc2ccccc2)CC1c1ccccc1` (stereo unspecified), the growth inhibition is 84% (active).

Consider `Cc1ccc(NCCN(C)C)c2c(=O)c3cc(O)ccc3sc12`, for which the growth inhibition is 88.4% (active).

On to `N#CC1(C2SCCS2=O)C2=C(C(=O)c3ccccc3C2=O)N2CCCC21` (stereo unspecified), for which the growth inhibition was 70.2% (active).

In the case of `CCN(CC)CCC(=O)/C=C/c1ccccc1`, the growth inhibition was 99.5% (active) and 49.5% (inactive).

Regarding `CC1(O)Cc2c(O)c3c(c(O)c2CC1O)C(=O)C=CC3=O` (stereo unspecified), the growth inhibition was 24.2% (inactive).

`Cc1ccc2c(c1)C1(C)OC(C=CC1=O)O2` (stereo unspecified): the growth inhibition was 87.8% (active).

For `Fc1cccc(CSC(=S)Nc2ccc(F)c(F)c2)c1`, the growth inhibition was 99.7% (active).

As to `CCN(CCO)CCNc1ccc(C)c2sc3ccccc3c(=O)c12`, the growth inhibition was 90.5% (active).

In the case of `Cc1n(-c2ccccc2)c2c([n+]1Cc1ccc([N+](=O)[O-])cc1)C(=O)c1ccccc1C2=O`, the growth inhibition is 88.5% (active).

Take `CC(=O)OC1COC(n2c(N)c(C#N)c(-c3ccccc3)c(C#N)c2=S)C(OC(C)=O)C1OC(C)=O` (stereo unspecified): the growth inhibition is 35.7% (inactive) and 4.05% (inactive).

`O=c1[nH]c2cc([N+](=O)[O-])ccc2nc1/C=C(\O)c1ccc([N+](=O)[O-])cc1`: the growth inhibition is 4.75% (inactive) and 5.75% (inactive).

`Cc1n(Cc2ccccc2)c2c([n+]1C)C(=O)c1ccccc1C2=O`: the growth inhibition is 89.2% (active).

For the compound `CS(=O)(=O)OCCN(CCOS(C)(=O)=O)c1ccc(C=Nc2ccc(-c3csc(Cc4ccccc4)n3)cc2)c(Cl)c1`, the growth inhibition is 76% (active).

With `CCCCCCCCCCS(=O)CC(CO)NC(=O)/C=C/c1c(C)[nH]c(=O)[nH]c1=O` (stereo unspecified), the growth inhibition is 88.3% (active).

`C/C(=N\O)c1cc(Br)cc([N+](=O)[O-])c1O`: the growth inhibition was 8.3% (inactive).

As for `COc1cc2c(c(OC)c1OC)-c1ccc(SC)c(=O)cc1C(NC(=O)c1ccccc1)CC2` (stereo unspecified), the growth inhibition is 78.5% (active).

Regarding `COc1cccc2c1C(=O)c1c(O)c3c(c(O)c1C2=O)C[C@@](O)(C(C)=O)C[C@@H]3OC1CC(O)C(O)C(C)O1` (stereo partly specified), the growth inhibition is 85.3% (active).

For `CCCCCCCc1c(Cl)nc(Cl)nc1Cl`, the growth inhibition is 76.2% (active).

For `O=C1/C(=C/c2ccc(Cl)cc2)CNC/C1=C\c1ccc(Cl)cc1`, the growth inhibition is 79.9% (active) and 85.3% (active).

With `O=C1C(Cl)=C(N2CCN(C3=C(Cl)C(=O)c4ccccc4C3=O)CC2)C(=O)c2ccccc21`, the growth inhibition was 87.9% (active).

With `O=C1c2ccccc2-n2c1nc1ccccc1c2=O`, the growth inhibition was 53.1% (inactive).

Turning to `Nc1ccc(Cn2ccc3c4c(N)nc(N)nc4ccc32)cc1`, the growth inhibition was 41.4% (inactive).

Take `Nc1nc(N)c2c(Cl)c(CNc3ccc(Cl)c(Cl)c3)ccc2n1`: the growth inhibition is 89.7% (active).

On to `Cc1cc(NCCCCCCCNc2cc(C)nc3cc([N+](=O)[O-])ccc23)c2ccc([N+](=O)[O-])cc2n1`, for which the growth inhibition was 73.1% (active).

For the compound `CCCCCCCCCCCCCCCCCC(=O)NCCO`, the growth inhibition is -3.75% (inactive) and 1.55% (inactive).

The record behind these values is PubChem BioAssay (NCI).
